# From PubChem BioAssay
# RECQ1 inh: inhibitors of human RECQ1 DNA helicase. P46063. RECQ1 DNA unwinding, red fluorescence kinetic read. Potency, µM (series often up to 57.3 µM), without a hit: top-dose activity, negative = inhibition, usual class: inhibitors. 240,000 tested, 0.54% active;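 also: plate controls were vehicle for no effect and no enzyme for full effect; nearly all actives have a fitted effect of over 30% in size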
#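 50 nM RECQ1T1 preincubated 15 min with compound in Tris pH 8.0 buffer with MgCl2, DTT, Tween-20 and 2.5 ug/ml poly(dI-dC); started with 200 nM TAMRA/BHQ-2 forked duplex and 2 mM ATP. Unwinding read as fluorescence (525/598 nm), two reads 2 h apart.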
# WRN helicase inh-1: WRN helicase (human) inhibition; Q14191; WRN helicase unwinding, fluorescent forked duplex, kinetic; Potency, µM (doses to about 114 µM), without a hit: at the highest dose activity change, negative = inhibition, usual class: inhibitors; 360,000 tested, 0.46% active; AID 651768; also: % is scaled to controls: 0 for no effect and ±100 for the full control effect; nearly all actives have a fitted effect of over 55% in size
#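 WRN at 20 nM final preincubated with compound 15 min at room temperature; reaction started with 100 nM fluorophore/quencher forked duplex oligonucleotide and 2 mM ATP final. Unwinding followed kinetically by red fluorescence (ex 525, em 598 nm).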
# BLM helicase inh-1: blocks DNA unwinding by human BLM helicase; P54132; recombinant BLM DNA unwinding, fluorescence dequenching; Potency, µM (titrated, usually from 56.1 µM), inactives show top-dose activity change, negative = inhibition, hits mostly inhibitors; 350,000 tested, 0.2% active; AID 2528;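 also: plate controls were vehicle for no effect and no enzyme for full effect; nearly all actives have a fitted effect of over 35% in size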
# APEX1 inh: inhibitors of human APE1 endonuclease. P27695. recombinant APE1, TAMRA/BHQ-2 abasic DNA cleavage fluorescence. Potency, µM (titrated, usually from 65.8 µM), for inactives: at the top dose activity change, negative = inhibition, actives largely listed as inhibitors. 350,000 tested, 0.35% active. AID 2517;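 also: plate controls were vehicle for no effect and reference inhibitor for full effect; nearly all actives have a fitted effect of over 55% in size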
# Target sequence (P27695 whole entry, looked up): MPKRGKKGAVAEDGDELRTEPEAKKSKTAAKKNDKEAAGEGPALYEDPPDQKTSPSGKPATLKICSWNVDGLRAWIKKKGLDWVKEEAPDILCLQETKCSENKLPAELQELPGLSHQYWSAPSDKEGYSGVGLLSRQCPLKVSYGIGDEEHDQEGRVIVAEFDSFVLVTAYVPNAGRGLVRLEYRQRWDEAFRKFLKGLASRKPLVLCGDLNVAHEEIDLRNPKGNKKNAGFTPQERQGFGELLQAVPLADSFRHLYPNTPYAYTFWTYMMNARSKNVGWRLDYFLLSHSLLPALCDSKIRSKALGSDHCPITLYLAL
#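 Compound pre-exposure to 0.75 nM APE1, 15 min at ambient temperature. Reaction initiated with 50 nM TAMRA/BHQ-2 THF substrate, read immediately in kinetic mode, 525 nm excitation, 598 nm emission.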
# FEN1 inhibitor: human FEN1 inhibition; P39748; Potency, µM (highest dose often 114 µM), without a hit: at the top dose activity change, negative = inhibition, actives largely listed as inhibitors; 390,000 tested, 0.35% active; Recombinant FEN1 flap cleavage, fluorescence, 15 min; AID 588795; also: % is scaled to controls: 0 for no effect and ±100 for the full control effect; nearly all actives have a fitted effect of over 65% in size
#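 Recombinant FEN1 (10 nM) was preincubated with pin-transferred compounds for 15 min at room temperature, then flap DNA substrate (50 nM final) was added. Plates were read at 0 and 15 min, and normalized concentration–response data were fitted to a four-parameter Hill equation.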
# WRN helicase inh-2: confirmation of human WRN helicase inhibitors; WRN helicase DNA unwinding, fluorescence kinetic; 610 tested, 63% active; AID 720497; Potency, µM (doses to about 57.1 µM), for the others: at the highest dose activity, negative = inhibition, most hits filed as inhibitors; shares compounds with WRN helicase inh-1; also: nearly all actives have a fitted effect of over 65% in size
# TO displacement: counter-screen for WRN helicase inhibitors: DNA binding | thiazole orange DNA binding displacement, fluorescence | Potency, µM (top dose mostly 57.1 µM), for inactives: top-dose activity change, negative = inhibition, actives largely listed as inhibitors | shares compounds with WRN helicase inh-1 | 610 tested, 10% active | AID 720499;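 also: drop in dye fluorescence marks compound binding to DNA; % is scaled to controls: 0 for no effect and ±100 for the full control effect; nearly all actives have a fitted effect of over 60% in size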
# BLM helicase inh-2: blocks human BLM helicase in WRN counterscreen | Recombinant BLM helicase DNA unwinding, red fluorescence | AID 720503 | shares compounds with WRN helicase inh-1 | Potency, µM (top dose mostly 57.1 µM), for inactives: top-dose activity change, negative = inhibition, usual class: inhibitors | 610 tested, 60% active; also: nearly all actives have a fitted effect of over 60% in size
# Starred values were filed as active, the others as inactive; i = inactive; u = inconclusive; x = no result shown; [ ] = dose if it differs, or a comment. Sampled rows, rich in hits. Any-hit rate of the full collection: about 0.87%. Calls follow the shape of the dose curve; as a rule, active = well fitted curve in the direction sought with a large enough effect; inconclusive = small, poorly fitted or top-dose-only effect, or another doubt; inactive = no such curve, though single readings can be large; an effect the other way counts as inactive or inconclusive. Potency is read from the fitted curve at half-maximal effect.
SMILES,RECQ1 inh,WRN helicase inh-1,BLM helicase inh-1,APEX1 inh,FEN1 inhibitor,WRN helicase inh-2,TO displacement,BLM helicase inh-2
O=C1OC(c2ccc3ccccc3c2O)(c2ccc3ccccc3c2O)c2ccccc21,x,u,x,x,u,u,24µM*,-29%
COc1ccc2c(CNCc3ccc(Cl)cc3)c(C(=O)O)n(Cc3ccccc3C)c2c1,x,x,-3%,x,22%,x,x,x
CCCN1C(=O)/C(=C/C=C2\N(CC)c3ccccc3C2(C)C)SC1=S,i,19µM*,-5%,-3%,u,22µM*,477%,22µM*
COc1ccc(C2Nc3ccccc3C(=O)N2Cc2ccco2)cc1COc1ccc(N)cc1 (centres undefined),x,x,x,x,x,11µM*,u,3µM*
C[C@@H]1[C@H](c2ccccc2)OCCS(=O)(=O)N1Cc1ccccc1Br,x,x,x,x,-25%,x,x,x
C=CCN1C(=O)/C(=C/C=C2/N(CC)c3ccc(S(=O)(=O)N(C)C)cc3N2CC)SC1=S,4µM*,5.3µM*,10µM*,u,u,9.6µM*,i,9.6µM*
Cc1ccc(CN(C)C(=O)CCc2nc3sc4c(c3c(=O)[nH]2)CCCC4)o1,x,u,-15%,-7%,7%,u,-19%,u
NC(=O)c1ccc(NC(=O)COC(=O)/C=C/c2ccc(Br)o2)cc1,x,32µM*,x,-66%,-6%,u,-11%,17µM*
CC(Oc1ccccc1Cl)C(=O)Nc1ccc(S(=O)(=O)N2CCN(C)CC2)cc1 (centres undefined),x,32µM*,x,x,u,-20%,-7%,-29%
Cc1cc(Cl)c(OCCOCCN2CCCCC2)c(Br)c1,i,u,-3%,-5%,-1%,-2%,-2%,-15%
CN1/C(=C\C(=O)c2ccco2)C(C)(C)c2ccccc21,-11%,u,-5%,0%,-3%,-14%,-15%,-1%
C/C(=N\NC(=O)Cc1csc(N2CCOCC2)n1)c1ccccc1,i,1%,1%,15%,-14%,x,x,x
Cc1ccc2nc(-c3cccs3)c(Nc3c(C)cccc3C)n2c1,x,x,-2%,x,-5%,x,x,x
O=C(CSc1nc2ccccc2o1)N/N=C/c1ccc(O)c(O)c1,-12%,8.9µM*,-21%,u,u,2.7µM*,u,1.9µM*
CCn1ccc2cc(S(=O)(=O)N3CCCN(C(=O)Nc4ccc(C)c(F)c4)CC3)ccc21,x,x,-4%,x,1%,x,x,x
CCOc1ccc(CCNC(=O)c2ccc3c(c2)N(Cc2ccccc2F)C(=O)c2ccccc2S3=O)cc1OCC (centres undefined),x,x,-8%,x,-13%,x,x,x
CCSc1nnc(NC(=O)CSc2sc3c(O)cc(=O)[nH]c3c2C#N)s1,x,18µM*,-22%,6%[12.4 µM],35µM*,19µM*,u,u
CC(C)NC(=O)c1ccc(Cn2c(SCC(N)=O)nc3ccccc3c2=O)cc1,x,x,3%,x,21%,x,x,x
Cc1coc2cc3oc(=O)c(CCC(=O)N4CCCCC4)c(C)c3cc12,x,x,4%,x,-8%,x,x,x
N#Cc1c(C(=O)c2cccs2)no[n+]1[O-],x,x,x,x,x,22µM*,-8%,24µM*
Cc1cc(=O)[nH]c(SCC(=O)NCc2ccco2)n1,-11%,19µM*,-7%,u,-12%,u,-5%,22µM*
COc1cccc(-n2c(=O)c3sc4ccccc4c3n(CC(=O)Nc3ccccc3OC)c2=O)c1,x,x,-6%,x,-3%,x,x,x
CCc1nnc(NC(=O)c2cc(-c3ccc(C)o3)nc3ccccc23)s1,x,u,x,34%,-13%,u,-13%,-5%
COc1ccc(Br)cc1CNC(=O)c1cnc2sc(N3CCCCCC3)nn2c1=O,x,x,-1%,x,-10%,x,x,x
CCOc1ccccc1-n1c(=O)c2ccccc2c2ccccc2c1=O,-1%,u,-3%,-2%,-19%,-14%,-15%,-11%
Cc1cc(C2(c3cc(C)c(O)cc3C)OS(=O)(=O)c3ccccc32)c(C)cc1O,-27%,x,x,-3%,x,x,x,x
